From PubChem
Shown is part of a subset that was picked to be rich in hits.
VDR inhibitor = Inhibitors of the vitamin D receptor (VDR): qHTS; 400,000 compounds, 0.93% hits; Potency, µM, hits mostly inhibitors; VDR-SRC2-3 peptide fluorescence polarization, 2 h; Vitamin D3 receptor (Homo sapiens), P11473
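Fluorescence polarization assay measuring small-molecule disruption of VDR binding to the coregulator peptide SRC2-3. Compounds were pin-transferred (23 nl) into the reagent mix and incubated 2 h at room temperature before reading.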
12-LOX inh = Primary qHTS assay for inhibitors of human arachidonate 12S-lipoxygenase (ALOX12): Round 2. Polyunsaturated fatty acid lipoxygenase ALOX12 (Homo sapiens), P18054. purified 12hLO, xylenol orange hydroperoxide absorbance. Potency, µM (series often up to 108 µM), most hits filed as inhibitors. 580,000 compounds, 1.1% hits
Target sequence (P18054 whole entry, looked up): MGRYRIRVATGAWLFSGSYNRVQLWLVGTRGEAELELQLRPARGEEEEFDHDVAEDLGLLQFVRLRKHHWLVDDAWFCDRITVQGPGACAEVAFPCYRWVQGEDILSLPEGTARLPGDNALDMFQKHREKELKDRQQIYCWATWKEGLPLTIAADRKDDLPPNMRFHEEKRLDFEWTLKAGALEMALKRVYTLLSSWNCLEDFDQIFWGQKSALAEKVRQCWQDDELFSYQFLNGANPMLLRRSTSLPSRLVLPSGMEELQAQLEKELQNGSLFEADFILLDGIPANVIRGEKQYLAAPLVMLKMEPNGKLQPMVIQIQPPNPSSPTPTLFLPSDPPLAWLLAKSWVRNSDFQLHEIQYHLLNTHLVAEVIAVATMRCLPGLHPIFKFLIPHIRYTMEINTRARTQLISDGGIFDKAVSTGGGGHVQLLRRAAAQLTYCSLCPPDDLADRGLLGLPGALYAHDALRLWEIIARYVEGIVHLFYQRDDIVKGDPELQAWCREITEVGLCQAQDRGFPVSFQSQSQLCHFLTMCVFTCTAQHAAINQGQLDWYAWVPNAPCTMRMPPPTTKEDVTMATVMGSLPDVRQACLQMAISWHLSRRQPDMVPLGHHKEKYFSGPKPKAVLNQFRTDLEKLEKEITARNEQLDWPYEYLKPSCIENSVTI
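Purified human 12hLO (150 nM final) in 25 mM Hepes, 0.01% Triton X-100, pH 7.0 was preincubated 15 min at room temperature with compound. Then 40 uM arachidonic acid was added, 30 min. Hydroperoxide was read by Fe-XO absorbance ratio 573/405 nm.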
G9a block = qHTS Assay for Inhibitors of Histone Lysine Methyltransferase G9a; Histone-lysine N-methyltransferase EHMT2 (Homo sapiens), Q96KQ7; G9a H3K9 monomethylation, AlphaScreen, 2 h; Potency, µM (highest dose often 102 µM), actives largely listed as inhibitors; 350,000 compounds, 8.8% hits; AID 504332, 2011; further: nearly all actives have a fitted effect of over 75% in size
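Step 1: enzyme (final 20 nM) with compound, 15 min RT. Step 2: substrate peptide 500 nM and SAM 20 uM, 2 h RT. Step 3: anti-H3K9me1 antibody and AlphaScreen beads, 10 min, then plate read.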
GRP78 ERSR act = qHTS for Inducers of the Endoplasmic Reticulum Stress Response (ERSR) in Human Glioma: qHTS; 420,000 compounds, 0.02% hits; Potency, µM, usual class: activators; U87-MG GRP78 promoter luciferase reporter, 16 h; further: series mostly up to about 76 µM; nearly all actives have a fitted effect of over 35% in size
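Stably transfected U87-MG human glioma cells carrying a GRP78-based luminescent sensor were seeded at 1000 cells/well, pin-dosed with compounds and incubated 16 h. Luciferase reagent was then added, and end-point luminescence was read after 10 min at room temperature.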
Sfp PPTase inh = qHTS Assay for Inhibitors of Bacillus subtilis Sfp phosphopantetheinyl transferase (PPTase); Biochemical Sfp PPTase activity, qHTS; Potency, µM, actives largely listed as inhibitors; 310,000 compounds, 3.5% hits; AID 1490, 2009;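 further: the enzyme is Sfp with the accession as filed and its product quenches rhodamine fluorescence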
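With Hepes-Na pH 7.6 buffer containing 10 mM MgCl2, Sfp (15 nM) modified BHQ-2-YbbR (12.5 uM) using rhodamine-CoA (5 uM). Two reads 30 minutes apart at 525/598 nm yielded each well's rate.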
Hits are given with their value; – = inactive; ? = inconclusive; · = not tested or not shown; ! = not confirmed by another sample; [ ] = dose if it differs, or a comment. The call rests on the fitted dose curve; in most records, active means well fitted curve in the direction sought with a large enough effect; inconclusive means small, poorly fitted or top-dose-only effect, or another doubt; inactive means no such curve, though single readings can be large; an effect the other way counts as inactive or inconclusive.

SMILES	VDR inhibitor	12-LOX inh	G9a block	GRP78 ERSR act	Sfp PPTase inh
CCc1ccc(-c2csc3[n+]2CCN3C(C)=O)cc1	25µM	?	11µM	–	40µM
Cc1ccc(-c2c(C(=O)N/N=C/c3ccc(C)o3)nnn2-c2nonc2N)cc1	–	–	·	–	50µM
O=C(c1ccccn1)N(Cc1cc2ccccc2[nH]c1=O)C1CCCCC1	–	?	–	–	–
NC(=O)C(O)(c1ccccc1)c1ccccc1	·	–	·	·	·
CCN(CCCNC(=O)CN1C(=O)COc2ccccc21)c1ccccc1	–	–	?	–	–
Cc1cc(Cn2cc3c4c(cccc42)[C@H](CC(C)C)N[C@H](C(=O)NC(C)C)C3)no1	·	–	·	·	·
CN(C)c1ncnc2c1NC1=C(S2)C(=NCCCC(=O)O)CC(C)(C)C1	?	–	?	–	22µM
CN1CCC(=C2c3ccccc3C(O)c3ccccc32)CC1 (configuration not stated)	–	–	?	–	–
O=S(=O)(N/N=C\c1cccnc1)c1ccccc1	–	–	10µM	–	–
O=C(Nc1ccc(C2=NCCN2)cc1)c1ccc(C(=O)Nc2ccc(C3=NCCN3)cc2)c([N+](=O)[O-])c1	–	?	40µM	–	–
COC(=O)c1ccc(NC2=C(C(N)=O)S(=O)(=O)c3ccccc32)cc1	·	–	·	·	·
C=CCn1c(SCC(=O)Nc2ccccc2)nnc1-c1cccc(S(=O)(=O)N2CCOCC2)c1	–	–	–	–	–
C=C(C)CN(CC)C(=O)CN1CCC(C(=O)NCCCO)CC1	·	–	·	·	·
CN(C)C1=NC(=O)/C(=C/c2ccc(-c3ccc(S(N)(=O)=O)cc3)o2)S1	·	·	7.1µM	·	35µM
Cc1csc(NC(=O)c2cnccn2)n1	–	–	3.5µM	–	–
O=C1/C(=C\c2ccccc2)CN(C(=O)CCN2CCCCC2)C/C1=C/c1ccccc1	32µM	–	·	–	·
COC(=O)[C@H](CC(C)C)NC(=O)N1CCc2[nH]cnc2C1c1ccc(OC)cc1F (some centres not stated)	·	–	·	·	·
Cc1cc(C(=O)N/N=C\c2cc(C(C)(C)C)c(O)c(C(C)(C)C)c2)n[nH]1	–	–	40µM	–	–
Cc1ccc(NC(=O)c2cccs2)cc1S(=O)(=O)Nc1cccc(Cl)c1	–	–	–	–	–
CC(=O)c1sc(NC(C)c2ccccc2)nc1C (configuration not stated)	–	–	–	–	–
CN(Cc1ccccc1)c1oc(COc2ccccc2F)nc1C#N	–	–	28.2µM	–	?
NC(=O)CC[C@@H]1NC(=O)[C@H](CO)NC(=O)c2cc([N+](=O)[O-])cc(I)c2NCCCC[C@@H](C(N)=O)NC(=O)[C@H](Cc2ccc(O)cc2)NC1=O	–	·	?	–	–
O=C(O)c1coc(Br)c1	·	–	·	·	·
CC(=O)c1ccc(NC(=O)c2sc3nc(N4CCOCC4)c4c(c3c2N)CCCC4)cc1	–	–	25µM	–	?
COc1ccc(C2=NS(=O)(=O)N(C)C(C(=O)Nc3ccc(C)cc3)=C2)cc1	–	–	?	–	–
SMILES	VDR inhibitor	12-LOX inh	G9a block	GRP78 ERSR act	Sfp PPTase inh
O=C(O)CCc1ccc(-c2cccs2)n1NC(=O)c1ccc(Cl)cc1Cl	–	?	56.2µM	–	–
COc1ccc2nc(NC(=O)c3cc(-c4ccc(C)cc4)on3)sc2c1	·	–	·	·	·
CC(C)C1=Nc2cccc3cccc(c23)N1	–	?	28µM	–	35µM
Cc1ccc(-c2c(N)oc3ccccc3c2=O)cc1	·	–	·	·	·
CCOc1ccc(N/C(C)=C/C(=O)c2ccc(C)o2)cc1	–	?	50µM	–	–
CCN1CCN(c2nc3c(c(=O)[nH]c(=O)n3C)n2CCSc2nc3ccccc3o2)CC1	·	–	·	·	·
O=[N+]([O-])c1ccc(S(=O)(=O)Nc2ccc(-c3ccc(N4CCOCC4)nn3)cc2)cc1	–	–	–[2.33 µM]	–	·
O=C(CSc1ncccn1)Nc1nc2cc3c(cc2s1)OCCO3	·	–	·	·	·
O=C1NCc2ccccc2CC12CCCN(Cc1ccsc1)C2 (configuration not stated)	·	–[6.33 µM]	·	·	·
Cc1cc(C)n2c(Nc3ccc4c(c3)OCCO4)c(-c3ccccc3)nc2n1	–	?	50µM	–	–
Cc1cc([N+](=O)[O-])nn1CCCC(=O)Nc1cc(Oc2ccc(F)cc2)cc([N+](=O)[O-])c1	–	–	?	–	–
Cc1ccc(C(CC(=O)O)NC(=O)c2ccccc2C(F)(F)F)cc1 (configuration not stated)	·	–	·	·	·
Cc1ccc(C(=O)OC2=C(C(=O)c3ccccc3)N(C)S(=O)(=O)c3ccccc32)cc1	–	–	?	–	·
O=c1c(C(c2ccc(F)cc2)c2c(O)nc3n(c2=O)CCCS3)c(O)nc2n1CCCS2	–	?	50µM	–	–
Cc1ccccc1-n1c(SCC(=O)c2c(N)n(C3CC3)c(=O)[nH]c2=O)nnc1N1CCOCC1	–	–	10µM	–	·
CC(C)C(=O)Nc1ccc2[nH]cc(C(C(=O)O)N3CCN(Cc4ccccc4)CC3)c2c1 (configuration not stated)	·	–	·	·	·
CCn1c2ccccc2c2cc(NC(=O)CSc3nnc(C4CC4)n3Cc3ccco3)ccc21	–	?	10µM	–	–
O=C(CN1C(=O)NC2(CCCC2)C1=O)c1ccc(Cl)s1	–	?	79µM	–	·
CC/C=C\C/C=C\C/C=C\C/C=C\C/C=C\CCCC(=O)O	40µM!	·	–	–	–
CCN1/C(=C/c2ccc3ccccc3[n+]2CCCS(=O)(=O)[O-])C=Cc2cc(C)ccc21	–	45µM	10µM	–	–
Cc1noc(C)c1CNCC1(COc2cnccn2)C[C@@H](O)[C@@H](O)C1 (some centres not stated)	·	–	·	·	·
O=C(O)/C=C/C(=O)Nc1ccc(Cl)cc1C(=O)c1ccccc1	–	–	32µM	–	79µM
Cc1ccc(NC(=O)CCC(=O)NNC(=O)COc2ccccc2)c(C)c1	–	–	–	–	–
CCc1c(C)nc2[nH]nc(NC(=O)C(F)(F)F)n2c1=O	–	–	16µM	–	–
CC(=O)n1c(-c2ccccc2)c(CO)c2ccccc21	–	–	–	–	–
S=c1[nH]nc(CCc2nc3ccccc3[nH]2)n1-c1ccccc1	–	–	?	–	?
FC(F)(F)c1cccc(CSc2nnc(-c3cccnc3)n2-c2ccc(Br)cc2)c1	·	–	·	·	·
COc1ccc(C)cc1Nc1n[n+](-c2ccccc2)c(-c2cc([N+](=O)[O-])cc(OC)c2O)s1	–	·	32µM	–	22µM
COc1ccccc1NC(=O)c1cnc(N2CCCCC2)c2ccccc12	·	–	·	·	·
COc1ccc(NC(=O)/C=C/c2ccc(C)o2)cc1S(=O)(=O)N1CCOCC1	–	–	6.3µM	–	50µM
